Assay outcomes as filed in PubChem.
USP28 inh = inhibitors of human USP28 deubiquitinase | 47,000 tested, 3% active | AID 1645857 | purified USP28, Ub-rhodamine cleavage fluorescence, 30 min | Q96RU2 | inhibition, % at 25 µM
Target sequence (Q96RU2 whole entry, looked up): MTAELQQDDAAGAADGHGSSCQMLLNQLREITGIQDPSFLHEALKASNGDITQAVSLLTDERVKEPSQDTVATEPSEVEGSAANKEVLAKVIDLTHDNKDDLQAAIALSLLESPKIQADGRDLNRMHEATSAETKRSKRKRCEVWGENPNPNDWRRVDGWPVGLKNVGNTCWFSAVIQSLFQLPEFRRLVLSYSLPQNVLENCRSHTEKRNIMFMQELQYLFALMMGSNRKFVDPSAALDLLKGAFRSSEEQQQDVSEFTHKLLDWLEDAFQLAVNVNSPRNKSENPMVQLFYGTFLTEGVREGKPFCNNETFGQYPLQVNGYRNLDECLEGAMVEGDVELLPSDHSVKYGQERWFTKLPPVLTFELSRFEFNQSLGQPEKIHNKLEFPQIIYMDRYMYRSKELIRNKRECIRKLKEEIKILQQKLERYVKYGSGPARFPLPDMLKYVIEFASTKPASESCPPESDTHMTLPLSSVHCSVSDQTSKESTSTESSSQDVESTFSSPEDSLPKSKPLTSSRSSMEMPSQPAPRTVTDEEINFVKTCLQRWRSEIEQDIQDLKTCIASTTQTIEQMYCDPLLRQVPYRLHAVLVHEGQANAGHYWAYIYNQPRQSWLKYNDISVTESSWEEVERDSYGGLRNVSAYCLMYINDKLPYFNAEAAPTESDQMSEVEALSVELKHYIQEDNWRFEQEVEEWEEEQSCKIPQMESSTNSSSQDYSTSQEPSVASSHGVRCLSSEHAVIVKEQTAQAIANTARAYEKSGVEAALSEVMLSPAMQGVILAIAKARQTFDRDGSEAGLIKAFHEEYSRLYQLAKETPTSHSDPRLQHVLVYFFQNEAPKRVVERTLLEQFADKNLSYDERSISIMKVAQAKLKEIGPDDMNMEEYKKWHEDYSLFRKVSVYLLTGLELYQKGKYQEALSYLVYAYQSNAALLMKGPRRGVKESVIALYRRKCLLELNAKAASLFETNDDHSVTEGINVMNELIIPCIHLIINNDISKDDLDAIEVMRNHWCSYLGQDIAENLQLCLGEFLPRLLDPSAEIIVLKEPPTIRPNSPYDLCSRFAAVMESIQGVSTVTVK
USP17 inh = blocks human USP17 ubiquitin-rhodamine cleavage; A8MUK1; inhibition, % at 50 µM; purified USP17, Ub-rhodamine cleavage fluorescence, 3 h; 47,000 tested, 6.5% active
USP30 inh = inhibitors of human USP30 deubiquitinase; Q70CQ3; purified USP30, Ub-rhodamine cleavage fluorescence; inhibition, % at 25 µM; 47,000 tested, 5.3% active
* hit, by the source's call. Hits are enriched below; roughly 11% of the tested compounds scored in any of these assays. Rule as the data show it: active = inhibition above about 30%; inactive = the rest.

How did COc1cc(C2SCC(=O)Nc3n[nH]c(C)c32)ccc1OCc1ccccc1F (configuration not stated) do in these assays?
USP28 inh: 0.0; USP30 inh: 24.6

Results for O=C1CSC(c2ccc3c(c2)OCO3)c2c(n(C3CCCC3)[nH]c2=O)N1 (configuration not stated) ?
USP28 inh: 2.4; USP17 inh: 0.0; USP30 inh: 22.8

What do the screens show for `CC1OC(OC2C(O)C(O)C(O)C(O)C2O)C(N)CC1N=C(N)C(=O)O` (configuration not stated)?
USP28 inh: -9.7; USP17 inh: -105.1; USP30 inh: -53.8

How did CCC(=O)CCCCC[C@@H]1NC(=O)[C@H]2CCCCN2C(=O)[C@H]([C@@H](C)CC)NC(=O)[C@H](Cc2cn(OC)c3ccccc23)NC1=O do in these assays?
USP28 inh: 13.4; USP17 inh: 35.9*; USP30 inh: -0.1

How did CCNC(=O)N1CCN2C[C@H](c3ccccc3)[C@@H](C(=O)OCC)[C@H]2C1 do in these assays?
USP28 inh: -16.6; USP17 inh: -13.8; USP30 inh: -26.3

Results for CN1C(=O)C23SSC1(CO)C(=O)N2C1Nc2ccccc2C1(C12c4ccccc4NC1N1C(=O)C4(CO)SSC1(C(=O)N4C)C2O)C3O (configuration not stated) ?
USP28 inh: 14.7; USP17 inh: -31.7; USP30 inh: 9.0

What do the screens show for `O=C(Nc1nc2ccccc2s1)c1cccn(Cc2ccc(Cl)cc2)c1=O`?
USP28 inh: -13.0; USP17 inh: 7.4; USP30 inh: -17.1

How did Fc1ccc(CN2CCC23CCN(Cc2cccnc2)C3)cc1 (configuration not stated) do in these assays?
USP28 inh: 4.8; USP17 inh: 1.2; USP30 inh: -0.4

What do the screens show for `Cc1nn(C2CCOC(C)(C)C2)c2c1C(c1ccc(F)cc1)SCC(=O)N2` (configuration not stated)?
USP28 inh: 12.7; USP17 inh: -6.6; USP30 inh: 6.0

How did COc1ccccc1C1CN(C(=O)Cc2c(C)n[nH]c2C)CCN1C (configuration not stated) do in these assays?
USP28 inh: 7.7; USP17 inh: 7.2; USP30 inh: 23.6

What do the screens show for `CC(=O)O[C@H]1[C@]2(O)C[C@]34SS[C@](CO)(C(=O)N3[C@@H]2C[C@@]12O[C@@H](C)C(C)(C)C2=O)N(C)C4=O`?
USP28 inh: -2.0; USP17 inh: -32.6; USP30 inh: 62.9*

How did Cn1c(=O)[nH]c2nncnc2c1=O do in these assays?
USP28 inh: 0.9; USP17 inh: 72.9*; USP30 inh: -14.9

Results for COc1ccc2c3c4n(c2c1)C(C=C(C)C)OOC(C)(C)CC4N1C(=O)C2CCCN2C(=O)C1(O)C3O (configuration not stated) ?
USP28 inh: -3.7; USP17 inh: -5.7; USP30 inh: 4.2

What do the screens show for `Cc1cccc(CN2C[C@@H]3C[C@@H](c4nc(C)no4)O[C@@H]3C2)n1`?
USP28 inh: -25.3; USP17 inh: -25.2; USP30 inh: -25.6

Results for CCOC(=O)C1=C(C)N[C@]2(C)C[C@H]1c1ccccc1O2 ?
USP28 inh: -0.2; USP17 inh: -11.2; USP30 inh: -9.9

What do the screens show for `COc1ccccc1-c1nc2ccccc2n1C1CCN(Cc2cccc(O)c2)CC1`?
USP28 inh: 0.1; USP17 inh: 11.5; USP30 inh: 1.4

What do the screens show for `CC1=C(C(=O)OCC(C)C)[C@H]2C[C@@](C)(N1)Oc1ccccc12`?
USP28 inh: -21.6; USP17 inh: -2.0; USP30 inh: -4.1

Results for CC(C)=CCOC(C)(C)[C@H]1OC2CC[C@@]3(C)C(CCC4Cc5c([nH]c6ccccc56)[C@@]43C)C23OC3[C@@H]1O (some centres not stated) ?
USP28 inh: 88.2*; USP17 inh: 87.0*; USP30 inh: 84.1*

What do the screens show for `CCCn1cc(C(=O)NCC2CCCO2)c2cccnc21` (configuration not stated)?
USP28 inh: -8.4; USP17 inh: 4.2; USP30 inh: -3.3

What do the screens show for `O=C1c2c(O)c(Cl)cc3c2[C@@]2(Oc4cc(Cl)c(O)c5c4[C@]3(O2)[C@@H]2O[C@@H]2C5=O)[C@@H]2O[C@H]12`?
USP28 inh: 77.9*; USP17 inh: 75.9*; USP30 inh: 6.4

What do the screens show for `CCOC(=O)c1c(C)n(C2CC2)c2ccc(OC)cc12`?
USP28 inh: 37.1*; USP17 inh: 4.8; USP30 inh: -8.1

How did CC[C@@]1(O)C[C@H](OC2CC(N(C)C)C(OC3CC(O)C(OC4CCC(=O)C(C)O4)C(C)O3)C(C)O2)c2c(cc3c(c2O)C(=O)c2c(O)ccc(O)c2C3=O)[C@H]1C(=O)OC (some centres not stated) do in these assays?
USP28 inh: 13.2; USP17 inh: 70.9*; USP30 inh: -13.1

How did O=C1CSC(c2cccc([N+](=O)[O-])c2)c2c(n(C3CCCCCC3)[nH]c2=O)N1 (configuration not stated) do in these assays?
USP28 inh: 7.6; USP30 inh: 27.7

Results for Cc1nn(C2CCCC2)c2c1C(c1ccc3c(c1)OCO3)SCC(=O)N2 (configuration not stated) ?
USP28 inh: 8.7; USP17 inh: -12.4; USP30 inh: 30.3*

How did C/C=C/C1C(C(=O)c2c(O)c(-c3ccc(O)cc3)c[nH]c2=O)C=C(C)C2CCC(C)CC21 (configuration not stated) do in these assays?
USP28 inh: -1.1; USP17 inh: 15.3; USP30 inh: -6.4

How did NC(=O)[C@@H]1CN2CCN(C(=O)COc3ccccc3)C[C@@H]2[C@H]1c1ccccc1 do in these assays?
USP17 inh: -7.1

Results for O=C(NC1CC1)[C@H]1C[C@@H]2CCN(Cc3ccncc3)C[C@H]2O1 ?
USP28 inh: -20.5; USP17 inh: -50.8; USP30 inh: -15.8

What do the screens show for `CC(C)=CCCC1(C)C=Cc2c(O)c3c(c(CC=C(C)C)c2O1)OC12C(=CC4CC1C(C)(C)OC2(C/C=C(/C)C(=O)O)C4=O)C3=O` (configuration not stated)?
USP28 inh: 82.2*; USP17 inh: 89.3*; USP30 inh: 70.6*

Results for COc1ccc(C2(CCNCc3ccc(Cl)cc3)CCOC(C)(C)C2)cc1 (configuration not stated) ?
USP28 inh: 9.1; USP17 inh: 2.8; USP30 inh: 34.1*

Results for CN1C(=O)[C@@]23CC4=CC=C[C@H](O)C4N2C(=O)[C@]1(CO)SS3 (some centres not stated) ?
USP28 inh: -12.7; USP17 inh: -27.0; USP30 inh: 34.8*

What do the screens show for `C[C@@H]1O[C@H](OC2[C@H](O)[C@H](O)C(O)[C@H](O)[C@H]2O)[C@H](N)C[C@@H]1N=C(N)C(=O)O` (some centres not stated)?
USP28 inh: -11.1; USP17 inh: -9.6; USP30 inh: 0.1

Results for CCOC(=O)C1CCN(C(=O)COc2cc(C)cc3oc(=O)c4c(c23)CCCC4)CC1 ?
USP28 inh: -1.5; USP17 inh: -4.6; USP30 inh: -25.7

How did O=C(NCc1cccnc1)c1cccn(Cc2ccc(Cl)cc2)c1=O do in these assays?
USP28 inh: 13.7; USP17 inh: 6.8; USP30 inh: 31.6*
